The structures appear in SMILES notation. In all, about 39,000 compounds went through this assay and about 3,300 (8.5%) were called active. What follows is part of a selection rich in actives, with near analogues and random picks from the rest.

The values that follow come from the antibiotic and cytotoxicity screens of Wong et al. (2023).

For this assay, the system named is HepG2. The experiment in a line: cytotoxicity call (relative viability < 0.9). The settings on record: 10 µM.
With `CN(C)C(=O)c1cc2c(c(-c3cccc(/C=C/c4ccccc4)c3)n1)[C@H](CCO)N([S@@](=O)C(C)(C)C)C2`, the cytotoxicity call was “inactive”. Then `Cc1csc2c(N3CCC(Cn4cc(C(C)(C)N)nn4)CC3)ncnc12`, with “inactive”; and `O=C(C[C@@H]1C=C[C@H](NC(=O)CN2CCOCC2)[C@@H](CO)O1)NCc1cccc(F)c1`, with “inactive”.

Consider `O=C(C[C@H]1C=C[C@@H](NS(=O)(=O)c2ccccc2F)[C@H](CO)O1)NCCCN1CCOCC1`, for which the cytotoxicity call is “inactive”. As for `Cc1ccc(S(=O)(=O)Nc2ccc3c(c2)C(=O)N([C@H](C)CO)C[C@@H](C)[C@@H](CN(C)Cc2ccc(C(F)(F)F)cc2)OCCCC[C@H](C)O3)cc1`, the entry is “active”; as for `CC(C)NC(=O)Nc1ccc2c(c1)C(=O)N([C@@H](C)CO)C[C@H](C)[C@@H](CN(C)S(=O)(=O)c1cccs1)O2`, “inactive”; as for `Nc1nnc(SCC(=O)N2CCOCC2)[nH]1`, “inactive”. As for `COc1cccc(S(=O)(=O)N2C[C@@H](O)COC[C@@H]3O[C@H](CC(=O)NCCCN4CCOCC4)CC[C@H]32)c1`, the entry is “inactive”; as for `C[C@@H]1CN([C@H](C)CO)C(=O)c2cccc(NC(=O)c3cnccn3)c2O[C@H]1CN(C)Cc1ccccc1`, “active”.

Regarding `COc1ccc(NC(=O)Nc2ccc3c(c2)C(=O)N([C@@H](C)CO)C[C@H](C)[C@@H](CN(C)C(=O)Nc2cccc4ccccc24)O3)cc1`, the cytotoxicity call was “inactive”. As for `CC(O)(P(=O)([O-])O)P(=O)([O-])O.[Na+].[Na+]`, the entry is “inactive”.

For `O=P(O)(O)CN1CCN(CP(=O)(O)O)CCN(CP(=O)(O)O)CCN(CP(=O)(O)O)CC1`, the cytotoxicity call is “inactive”.

In the case of `CN(C)c1ncnc2c1ncn2[C@H]1O[C@@H](CO)[C@@H](N)[C@@H]1O`, the cytotoxicity call was “active”. For `CC(=O)C1CCC2C3CC=C4CC(O)CCC4(C)C3CCC12C` (stereo not drawn), the cytotoxicity call is “inactive”. As for `C[C@@H]1CCCCO[C@H](CN(C)Cc2ccccc2)[C@@H](C)CN([C@H](C)CO)C(=O)c2cc(NC(=O)Nc3cccc4ccccc34)ccc2O1`, the entry is “inactive”. As for `Cc1noc(C)c1S(=O)(=O)Nc1ccc2c(c1)CC(=O)N([C@H](C)CO)C[C@@H](C)[C@@H](CN(C)Cc1ccc(Oc3ccccc3)cc1)O2`, the entry is “inactive”; as for `C[C@@H]1CN([C@H](C)CO)C(=O)c2cc(NC(=O)NC3CCCCC3)ccc2O[C@@H](C)CCCCO[C@@H]1CN(C)S(=O)(=O)c1ccc(Cl)cc1`, “inactive”; as for `COc1ccccc1-c1ccc2c(c1)O[C@H](CN(C)CC1CCOCC1)[C@H](C)CN([C@@H](C)CO)S2(=O)=O`, “inactive”. Then `Cc1ccc(S(=O)(=O)Nc2cccc3c2O[C@H](CN(C)C(=O)Nc2ccc(C(F)(F)F)cc2)[C@@H](C)CN([C@@H](C)CO)C3=O)cc1`, with “inactive”; and `COc1ccc(S(=O)(=O)Nc2ccc3c(c2)C(=O)N([C@H](C)CO)C[C@H](C)[C@H](CN(C)C(=O)C2CCCCC2)OCCCC[C@H](C)O3)cc1`, with “active”. For the compound `CN(C)C1C(O)=C(C(N)=O)C(=O)C2(O)C(O)=C3C(=O)c4c(O)cccc4C(C)(O)C3C(O)C12.Cl` (stereo not drawn), the cytotoxicity call is “inactive”. Then `C[C@@H]1CN([C@H](C)CO)C(=O)c2cc(NC(=O)CCC(F)(F)F)ccc2O[C@@H]1CN(C)Cc1ccc(-c2ccccc2)cc1`, with “inactive”. As for `COc1ccc(NC(=O)N(C)C[C@H]2OCCCC[C@@H](C)Oc3ccc(NC(=O)Nc4c(C)noc4C)cc3C(=O)N([C@@H](C)CO)C[C@H]2C)cc1`, the entry is “inactive”; as for `C[C@@H]1CCCCO[C@@H](CN(C)Cc2ccncc2)[C@H](C)CN([C@H](C)CO)C(=O)c2cc(NS(=O)(=O)c3ccc(Cl)cc3)ccc2O1`, “inactive”; as for `C[C@@H]1CN([C@@H](C)CO)S(=O)(=O)c2ccc(C#Cc3ccccc3)cc2O[C@H]1CN(C)S(C)(=O)=O`, “inactive”.

Consider `Cc1ccc(S(=O)(=O)Nc2ccc3c(c2)C(=O)N([C@@H](C)CO)C[C@@H](C)[C@@H](CN(C)C(=O)Nc2ccc4c(c2)OCO4)OCCCC[C@H](C)O3)cc1`, for which the cytotoxicity call is “inactive”. With `Cc1noc(C)c1NC(=O)N(C)C[C@H]1Oc2c(NC(=O)c3ccc(-c4nccs4)cc3)cccc2C(=O)N([C@@H](C)CO)C[C@H]1C`, the cytotoxicity call was “inactive”. As for `C[C@H](CO)N1C[C@H](C)[C@H](CN(C)C(=O)C2CCCCC2)OCCCC[C@H](C)Oc2ccc(NC(=O)NC3CCCCC3)cc2C1=O`, the entry is “active”; as for `Cc1ccc(S(=O)(=O)N(C)C[C@@H]2Oc3ncc(C#CCC(C)C)cc3C(=O)N([C@H](C)CO)C[C@@H]2C)cc1`, “inactive”. With `COc1cccc(C#Cc2ccc([C@@H]3[C@H](CO)N4C(=O)CN(S(=O)(=O)c5ccccc5C)C[C@@H]34)cc2)c1`, the cytotoxicity call was “inactive”. Consider `C[C@@H]1CN([C@H](C)CO)C(=O)c2cccc(NC(=O)Nc3ccc(C(F)(F)F)cc3)c2O[C@@H]1CN(C)Cc1ccc(Cl)c(Cl)c1`, for which the cytotoxicity call is “active”. Then `Cc1noc(C)c1S(=O)(=O)N(C)C[C@H]1OCCCC[C@@H](C)Oc2ccc(NS(C)(=O)=O)cc2C(=O)N([C@H](C)CO)C[C@@H]1C`, with “inactive”; and `C[C@H](CO)N1C[C@H](C)[C@H](CN(C)S(=O)(=O)c2ccccc2)Oc2c(NC(=O)c3ccncc3)cccc2C1=O`, with “inactive”; and `C[C@@H]1CN([C@@H](C)CO)C(=O)c2cc(NC(=O)Nc3ccc(C(F)(F)F)cc3)ccc2O[C@@H]1CN(C)Cc1ccc(C(F)(F)F)cc1`, with “active”. As to `C[C@H]1CN([C@@H](C)CO)C(=O)c2cc(NS(=O)(=O)c3ccccc3)ccc2O[C@H]1CN(C)Cc1ccc(Oc2ccccc2)cc1`, the cytotoxicity call was “inactive”. On to `C[C@@H]1CN([C@H](C)CO)C(=O)c2cc(NC(=O)Nc3ccc(C(F)(F)F)cc3)ccc2O[C@@H](C)CCCCO[C@@H]1CN(C)S(=O)(=O)c1ccc(F)cc1`, for which the cytotoxicity call was “inactive”. Then `Cc1ccc(S(=O)(=O)N(C)C[C@H]2Oc3ccc(NC(=O)CCCN(C)C)cc3C(=O)N([C@H](C)CO)C[C@H]2C)cc1`, with “inactive”; and `C[C@@H]1CN([C@@H](C)CO)C(=O)c2cccc(NC(=O)Nc3ccc(C(F)(F)F)cc3)c2O[C@@H]1CN(C)C(=O)Nc1ccc(C(F)(F)F)cc1`, with “active”. As for `C[C@H](CO)N1C[C@H](C)[C@@H](CN(C)Cc2ccc(Oc3ccccc3)cc2)Oc2ccc(NS(=O)(=O)c3cccs3)cc2CC1=O`, the entry is “inactive”. As for `CCO[C@H]1OC(C(=O)N2CCN(Cc3ccc4c(c3)OCO4)CC2)=C[C@@H](c2ccc(C(F)(F)F)cc2)[C@@H]1CCCOC(=O)NCCCCCC(=O)NO`, the entry is “inactive”. Take `C[C@H]1CN([C@@H](C)CO)C(=O)Cc2cc(NC(=O)Nc3cccc4ccccc34)ccc2O[C@H]1CN(C)C(=O)Nc1ccc(C(F)(F)F)cc1`: the cytotoxicity call is “inactive”. Then `COc1ccc(C#Cc2cnc3c(c2)C(=O)N([C@H](C)CO)C[C@H](C)[C@H](CN(C)S(=O)(=O)c2cccc(F)c2)O3)cc1OC`, with “inactive”; and `C[C@H](CO)N1C[C@H](C)[C@H](CN(C)Cc2ccc(-c3ccccc3)cc2)Oc2ccc(NC(=O)Nc3cccc4ccccc34)cc2CC1=O`, with “inactive”; and `Cc1noc(C)c1NC(=O)Nc1ccc2c(c1)CC(=O)N([C@@H](C)CO)C[C@@H](C)[C@@H](CN(C)Cc1ccc(-c3ccccc3)cc1)O2`, with “active”.

On to `CN1CCC[C@H](C(=O)O)C1`, for which the cytotoxicity call was “inactive”.

With `Cc1noc(C)c1S(=O)(=O)N(C)C[C@@H]1Oc2c(NS(=O)(=O)c3cn(C)cn3)cccc2C(=O)N([C@H](C)CO)C[C@@H]1C`, the cytotoxicity call was “inactive”. As for `COc1ccc2cc3[n+](cc2c1OC)CCc1cc2c(cc1-3)OCO2.[Cl-]`, the entry is “active”. For the compound `CC(C)NC(=O)Nc1cccc2c1O[C@H](CN(C)S(=O)(=O)c1ccc(F)cc1)[C@@H](C)CN([C@H](C)CO)C2=O`, the cytotoxicity call is “inactive”. Then `CCS(=O)(=O)N1CCC(C(=O)N(C)C)CC1`, with “inactive”; and `C[C@H]1CN([C@@H](C)CO)C(=O)c2cc(NC(=O)CCCCCC(=O)Nc3ccccc3N)ccc2O[C@@H]1CN(C)C(=O)Nc1cccc2ccccc12`, with “inactive”. As for `COc1ccc([C@H]([C@H](Cc2ccccc2)OC(C)=O)N(C[C@H](/C=C/c2ccccc2)OC(C)=O)[C@@H](Cc2ccccc2)C(OC)OC)cc1`, the entry is “inactive”; as for `C[C@H](CO)N1C[C@H](C)[C@H](CN(C)Cc2ccc(Cl)c(Cl)c2)Oc2ccc(NC(=O)Nc3ccc4c(c3)OCO4)cc2C1=O`, “inactive”; as for `COc1ccc(S(=O)(=O)N(C)C[C@H]2OCCCC[C@H](C)Oc3ccc(NC(=O)Nc4cccc5ccccc45)cc3C(=O)N([C@@H](C)CO)C[C@H]2C)cc1`, “inactive”.

Consider `COc1ccc(-c2coc3cc(OC)cc(OC)c3c2=O)cc1`, for which the cytotoxicity call is “inactive”.

As for `COc1ccc(S(=O)(=O)Nc2ccc3c(c2)C(=O)N([C@H](C)CO)C[C@H](C)[C@H](CN(C)Cc2ccc(C(=O)O)cc2)OCCCC[C@@H](C)O3)cc1`, the cytotoxicity call is “inactive”. As for `CCCCCC[C@@H](O)CC=CCCCCCCCC(=O)O`, the entry is “inactive”; as for `OCCN1CCN(c2ncnc3c2ncn3[C@H]2CN(Cc3ccccc3)C[C@@H](CO)O2)CC1`, “inactive”; as for `COc1cc2c(cc1OC)-c1cc3ccc(OC)c(OC)c3c[n+]1CC2.[Cl-]`, “inactive”. As for `C[C@@H]1CCCCO[C@H](CN(C)CC2CCCCC2)[C@@H](C)CN([C@H](C)CO)C(=O)c2cc(NS(=O)(=O)c3cccs3)ccc2O1`, the cytotoxicity call is “inactive”. As for `COCC#Cc1cnc2c(c1)C(=O)N([C@@H](C)CO)C[C@H](C)[C@H](CN(C)C(C)=O)O2`, the entry is “inactive”; as for `CCOC(=O)c1c(C)c(Cl)c(O)c(Cl)c1O`, “inactive”; as for `C[C@@H]1CN([C@H](C)CO)C(=O)Cc2cc(NS(=O)(=O)c3ccccc3)ccc2O[C@H]1CN(C)Cc1ccc(Oc2ccccc2)cc1`, “active”. As for `O=C(C[C@@H]1C[C@@H]2c3cc(NC(=O)c4ccc5c(c4)OCO5)ccc3O[C@@H]2[C@H](CO)O1)NCc1cccnc1`, the entry is “inactive”.
